Screening results: PubChem, National Center for Advancing Translational Sciences (NCATS)
Compounds with a hit are over-represented: about 21% of the library has one in this group of screens.
DT40 TDP1 CPT = growth inhibition of DT40 Tdp1-/-;hTDP1 cells with camptothecin (screen for TDP1 inhibitors) | actives 12% (n = 420,000) | Potency, µM (top dose mostly 46.2 µM), inactives show top-dose activity change, negative = growth inhibition, actives largely listed as inhibitors | chicken DT40 Tdp1-/-;hTDP1 cells + 20 nM CPT, ATP luminescence, 48 h; also: potency is read from the fitted curve at half-maximal effect; nearly all actives have a fitted effect of over 55% in size
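Chicken DT40 Tdp1-/- cells complemented with human TDP1, 400 cells/well, exposed to compounds plus 20 nM camptothecin for at least 48 h at 37 C; viability read as ATP content by CellTiter-Glo luminescence.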
ELG1 DNA repair = blocks ELG1-dependent DNA repair in HEK293T cells. actives 2.3% (n = 330,000). Potency, µM (doses to about 46.1 µM), for the others: at the highest dose activity change, negative = inhibition, most hits filed as inhibitors. HEK293T ELG1-luciferase reporter, luminescence, 16 h; DNA damage induced by 5-fluorouridine; also: potency is read from the fitted curve at half-maximal effect; nearly all actives have a fitted effect of over 55% in size
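Quantitative HTS, concentration-response format. 2,000 cells/well co-treated with 5-fluorouridine and compound, 16 hr in 5% CO2 at 37 °C; ONE-Glo luminescence read after 30 min.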
IL1B secr inh = inflammasome signaling inhibition, IL-1 beta readout; THP-1 LPS/ATP IL-1B secretion, AlphaLISA, 16 h; hits give low values; activity change, % at 57.5 µM; actives 4.7% (n = 360,000); AID 743279; in the data active = activity change below about -50%; inconclusive = mostly about -30% to -49%
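THP-1 cells pretreated 1 hr with compounds (up to 57.5 uM final), then stimulated with LPS (250 ng/mL final) plus ATP (1.25 mM final); secreted IL-1B measured by AlphaLISA after 16 hr, decreased signal indicating inhibition.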
TDP1 cell noCPT = qHTS for Inhibitors of human tyrosyl-DNA phosphodiesterase 1 (TDP1): qHTS in cells in absence of CPT. DT40 Tdp1-/- hTDP1 cells, no CPT, ATP luminescence, 48 h. actives 15% (n = 420,000). Potency, µM (titrated, usually from 46.2 µM), without a hit: at the highest dose activity change, negative = growth inhibition, most hits filed as inhibitors. AID 686978, 2013; also: potency is read from the fitted curve at half-maximal effect; nearly all actives have a fitted effect of over 55% in size
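DT40 Tdp1-/-;hTDP1 cells, no CPT (DMSO vehicle only), 400 cells/well; compounds pin-transferred; ≥48 hr, 37 °C; CellTiter-Glo 30 min RT dark, luminescence read.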
RORgamma inh = inhibitors of mouse ROR gamma transcriptional activity. Drosophila S2 Gal4-RORgamma UAS-luciferase reporter, 20 h. Potency, µM (highest dose often 53.6 µM), without a hit: at the highest dose activity change, negative = inhibition, most hits filed as inhibitors. actives 5.4% (n = 310,000); also: potency is read from the fitted curve at half-maximal effect; nearly all actives have a fitted effect of over 60% in size
Target sequence (P51450 whole entry, looked up, the tested form may be a part): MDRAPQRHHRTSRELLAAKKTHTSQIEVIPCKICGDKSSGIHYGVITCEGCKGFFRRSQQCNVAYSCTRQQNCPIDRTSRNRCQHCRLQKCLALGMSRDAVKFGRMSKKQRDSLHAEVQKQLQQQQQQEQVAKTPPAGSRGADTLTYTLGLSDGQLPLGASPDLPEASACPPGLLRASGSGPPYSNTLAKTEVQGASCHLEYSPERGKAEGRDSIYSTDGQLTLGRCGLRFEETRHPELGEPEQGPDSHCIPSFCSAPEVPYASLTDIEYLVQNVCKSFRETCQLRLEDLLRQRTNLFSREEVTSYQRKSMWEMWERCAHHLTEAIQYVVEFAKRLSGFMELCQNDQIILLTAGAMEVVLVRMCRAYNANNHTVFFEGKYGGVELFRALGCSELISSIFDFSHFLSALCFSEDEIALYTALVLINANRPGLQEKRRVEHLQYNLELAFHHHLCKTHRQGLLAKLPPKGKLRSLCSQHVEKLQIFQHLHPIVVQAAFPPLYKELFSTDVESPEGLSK
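Compounds are pin-transferred onto Drosophila Schneider cells expressing a copper-inducible Gal4–ROR gamma transactivation domain fusion. After 1 hr, copper sulfate is added to 700 uM final; luciferase is read 20 hr later.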
VP16 counter = counter-screen for ROR gamma inhibitors: Gal4-VP16 reporter. Drosophila S2 Gal4-VP16 UAS-luciferase, luminescence, 20 h. Potency, µM (top dose mostly 53.6 µM), without a hit: at the top dose activity, negative = inhibition, most hits filed as inhibitors. actives 3.5% (n = 310,000). AID 2546;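 also: Gal4-VP16 expression switched on by copper sulfate through the metallothionein promoter; potency is read from the fitted curve at half-maximal effect; nearly all actives have a fitted effect of over 50% in size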
* hit, by the source's call; ? = inconclusive; . = no result shown; ! = not active in a repeat; [ ] = another dose, or the depositor's remark. Unless noted, calls follow the shape of the dose curve; as a rule, active = well fitted curve in the direction sought with a large enough effect; inconclusive = small, poorly fitted or top-dose-only effect, or another doubt; inactive = no such curve, though single readings can be large; an effect the other way counts as inactive or inconclusive. % is scaled to controls: 0 for no effect and ±100 for the full control effect.

SMILES	DT40 TDP1 CPT	ELG1 DNA repair	IL1B secr inh	TDP1 cell noCPT	RORgamma inh	VP16 counter
Cc1c(Cl)cnc(NC(=O)COC(=O)CCc2nc3ccccc3s2)c1Cl	-21%	18%	8	21%	23%	1%
CNc1oc(-c2ccccc2Cl)nc1P(=O)(c1ccccc1)c1ccccc1	?	20%	-79*	15µM*	7%	?
O=C(C1=C[C@@H](c2ccc(Br)cc2)C[C@@H](OCc2ccc(CO)cc2)O1)N1CCN(Cc2ccccc2)CC1	?	23µM*	?	23µM*	42%	-4%
O=c1cc(C(F)(F)F)[nH]c(=S)n1-c1ccccc1	2%	20%	-3	0%	-25%	3%
Cc1ccc(Nc2c(-c3ccccn3)nc3ccc(Br)cn23)cc1	9.2µM*	.	.	21µM*	.	.
CCN(CC(=O)Nc1ccc(NC(C)=O)cc1)C(=O)c1ccc(COc2ccc(C(C)(C)C)cc2)cc1	?	.	-51*	23µM*	.	.
CCCNc1c(N)n(-c2ccccc2)c(=O)[nH]c1=O	?	12%	0	16µM*	-7%	7%
CCc1nc2c(OCC(N)=O)cccn2c1N(C)C(=O)C(C)C	-11%	.	30	-10%	.	.
COc1cc(-c2noc(-c3ccc(NCc4cccnc4)c([N+](=O)[O-])c3)n2)cc(OC)c1OC	7.3µM*	.	.	6.5µM*	.	.
O=C(Cc1ccc(F)cc1)Nc1nnc(SCC(=O)N2CCCCC2)s1	-4%	-3%	13	-4%	-22%	16%
N#CCCN(Cc1cccnc1)C(=S)NC(=O)c1ccco1	27%	14%	-3	6%	-36%	5%
CC(C)C(=O)Nc1nnc(-c2ccccc2)o1	-17%	?	5	-20%	?	?
CC1=C2C3OC(=O)C(C)C3CCC2(C)C=C(Br)C1=O (stereo not given)	-11%	.	-13	21µM*	.	.
CCN(Cc1ccc(OC)c(F)c1)C(=O)/C=C/c1ccc(S(=O)(=O)N2CCOCC2)cc1	?	?	-12	23µM*	.	.
COC(CNS(=O)(=O)c1cc2c3c(c1)CCN3C(=O)CC2)OC	-8%	9%	-6	29%	-25%	7%
COc1ccc(NC(=O)CSc2nc(-c3ccccc3)[nH]c2-c2ccccc2)cc1OC	15µM*	.	.	8.2µM*	.	.
Cc1ccnc(NC(=O)CCCOc2cc(=O)n(C)c3ccccc23)c1	?	?	-76*!	?	?	-2%
Cn1nnnc1SCC(=O)Nc1ncc(C(F)(F)F)cc1Cl	-5%	?	22	-3%	.	.
COc1cccc(C2=Nn3c(nnc3-c3ccccc3OC)SC2)c1	.	.	.	.	?	5%
Cc1ccc(NC2=C/C(=N\S(=O)(=O)c3cccs3)c3ccccc3C2=O)c(C)c1	2.6µM*	?	-97*	2.6µM*	?	?
O=C(CCN1C(=O)/C(=C/c2cccs2)SC1=S)Nc1ccccn1	?	-15%	0	?	?	0%[10 µM]
N/C(=N\OC(=O)CCC1CCCC1)c1cccnc1	13%	?	-3	5%	23%	-3%
O=C(CCN1C(=O)S/C(=C\c2cccs2)C1=O)NC1=NCCS1	-3%	16%	8	-19%	?	18µM*
CC(=O)OC[C@@H]1CN(Cc2ccccc2)C[C@H](n2cnc3c(NC4CCC4)ncnc32)O1	?	.	1	?	.	.
CCCC(=O)Nc1cc(OC)c(NC(=S)Nc2ccc(CC)cc2)cc1OC	1%	.	-9	16µM*	.	.
SMILES	DT40 TDP1 CPT	ELG1 DNA repair	IL1B secr inh	TDP1 cell noCPT	RORgamma inh	VP16 counter
Cc1cc2c(cc1NC(=O)c1ccccc1Cl)n(C)c(=O)c(=O)n2C	-20%	.	.	-14%	.	.
COc1ccc(-c2csc3nc(-c4cccnc4)nc(Cl)c23)cc1OC	?	?	-87*	?	-21%	-8%
Cc1cc(C)c(/C([O-])=C(/C(=S)Nc2ccc(SC(F)F)cc2)[n+]2ccccc2)cc1C	?	?	5	-77%	11µM*	-11%
COc1ccc(NC(=O)c2sc3nc4c(cc3c2N)CN(Cc2ccccc2)CC4)cc1OC	-15%	.	.	-21%	.	.
COc1ccc(CCNC(=O)c2cn3ccc(C)cc3n2)cc1OC	?	-18%	22	16µM*	2%	-5%
CCc1ncn(CCc2ccccc2OC)c1C(C)C	3.7µM*	.	40	4.6µM*	.	.
Cc1cccc(C)c1OCC(=O)Nc1ccc(NC(=O)c2ccco2)cc1	26µM*	-21%	-17	21µM*	3%	-5%
O=C(N/N=C/c1c(F)c(F)c(F)c(F)c1F)c1ccc(Cn2cc(Br)cn2)o1	16µM*	?	-98*	15µM*	22%	-16%
COC1(C(F)(F)F)NC(=O)N(c2ccc(F)cc2)C1=O (stereo not given)	14%	.	.	-6%	.	.
COc1ccc(CCNC(=O)c2cc(-c3ccccc3)c(N3CCOCC3)s2)cc1OC	21µM*	.	-11	16µM*	.	.
CCOC(=O)C1=C(C)NC(=S)NC1c1ccc(-c2ccc(Cl)cc2)o1 (stereo not given)	?	?	-21	?	2.5µM*	6.3µM*
